Sampled rows, rich in hits. Any-hit rate of the full collection: about 0.73%.
Mtb BioA inh: inhibitors of Mycobacterium tuberculosis BioA enzyme. AID 602481. inhibition, % at 9.99 µM. actives 0.096% (n = 360,000). purified M. tuberculosis BioA enzyme, plate reader; in the data active means inhibition above about 40%
VHR inh abs: blocks human VHR1 dual specificity phosphatase; P51452; recombinant VHR phosphatase, pNPP absorbance; inhibition, % at 13.3 µM; actives 0.52% (n = 290,000); AID 1654; in the data active means inhibition above about 50%
Target sequence (P51452 whole entry, looked up): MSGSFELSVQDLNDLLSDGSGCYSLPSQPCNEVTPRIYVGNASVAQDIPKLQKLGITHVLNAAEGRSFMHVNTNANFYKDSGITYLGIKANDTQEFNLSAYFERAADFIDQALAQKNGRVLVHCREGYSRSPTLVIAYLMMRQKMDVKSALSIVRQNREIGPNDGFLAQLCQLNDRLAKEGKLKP
Vc quorum ag: inducers of Vibrio cholerae quorum light production without autoinducers; V. cholerae BH1578 lux reporter, luminescence, 6 h; activation, % at 18.7 µM; actives 0.16% (n = 350,000); AID 588436; in the data active means activation mostly above about 9.7%, no sharp cut-off
Yp Topo-I inh: inhibitors of Yersinia pestis topoisomerase I; AID 504884; activity, % at 10 µM; actives 0.064% (n = 360,000); Y. pestis Topo-I cleavage product accumulation, plate reader; in the data active means activity above about 50%, passing the limit was not always enough
TcdB inh: TcdB glycohydrolase inhibition; actives 0.24% (n = 350,000); inhibition, % at 9.99 µM; P18177; TcdB glycohydrolase enzymatic assay, plate reader; in the data active means inhibition above about 10%
* hit, by the source's call; i = inactive; · = no result shown.

SMILES	Mtb BioA inh	VHR inh abs	Vc quorum ag	Yp Topo-I inh	TcdB inh
CO[C@H]1CC[C@@H]2CCOc3ccc(C#N)cc3C(=O)N(C)C[C@H](OC)[C@@H](C)C(=O)N(C)C[C@@H]1O2	0	·	·	·	0
O=C(Nc1scc(-c2ccccc2)c1C(=O)O)c1ccccc1Cl	1	10	i	-4	-1
C[C@H](NC(=O)[C@@H]1Cc2ccccc2CN1)C(=O)NC1CCCCC1	-2	53*	i	-10	0
Cc1cc(=O)oc2c(N)c(O)ccc12	0	8	0	3	12*
CO[C@@H]1CN(C)C(=O)c2ccc(NC(=O)c3nc4ccccc4s3)cc2OC[C@@H](C)N(Cc2ccncc2)C[C@H]1C	-2	·	·	·	2
Cc1cc(O)c2c(c1)C(=O)C13C(=C2O)C(=O)[C@H]2[C@@H](O)[C@@H]1[C@H]1[C@H](O)[C@@H]3C(=O)C3=C(O)c4c(O)cc(C)cc4C(=O)C312 (stereo partly drawn)	0	·	-1	403*	·
CO[C@H]1CN(C)C(=O)c2cc(NC(=O)Nc3ccc(Cl)c(Cl)c3)ccc2OC[C@H](C)NC[C@H]1C	1	·	·	·	·
CCn1nnnc1NCc1ccc(Cl)cc1	2	11	7	2	0
CC(=O)N(C)C[C@@H]1Oc2cc(/C=C/c3ccccc3)ccc2S(=O)(=O)N([C@@H](C)CO)C[C@H]1C	0	·	·	·	7
CCn1nnc(NC(=O)Cc2ccc(Cl)cc2)n1	·	-18	-1	-4	0
O=C(C[C@H]1CC[C@H]2[C@@H](COC[C@H](O)CN2C(=O)Nc2ccc(Cl)c(Cl)c2)O1)NCc1ccncc1	-2	·	·	·	13*
O=C(Nc1cccc2c1CCCC2)c1ccccc1Br	-2	52*	i	9	1
C/C(=N\NC(=O)CN1CCCCC1)c1ccccc1O	-1	53*	-1	3	5
c1ccc2c(c1)oc1c(NCCCn3ccnc3)ncnc12	13	55*	i	0	·
COc1cc(/C=C/CN2CCC(CO)(CC3CCCCO3)CC2)ccc1O (stereo not drawn)	·	51*	1	1	4
C(=N\N1CCN(Cc2ccccc2)CC1)/c1ccc(-c2ccccc2)cc1	-1	28	1	-9	1
CCCCn1c(N)c(Sc2ccccc2)c(=O)[nH]c1=O	3	19	0	-10	·
COc1cccc(-c2ccc3n(c2=O)C[C@H]2[C@H](CO)[C@@H](C(=O)N(C)C)N(C(=O)C4CC4)[C@@H]32)c1	1	·	·	·	0
CCn1nc(-c2cccs2)nc2c(=O)n(C)c(=O)nc1-2	4	90*	i	-7	·
CC(=O)N(C)C[C@H]1Oc2cc(C#Cc3cccnc3)ccc2S(=O)(=O)N([C@H](C)CO)C[C@H]1C	2	·	·	·	-1
CC(=O)c1ccc(NC(=O)C2=CC(c3ccc4c(c3)OCO4)=NS(=O)(=O)N2C)cc1	5	56*	0	-12	2
CO[C@@H]1CN(C)C(=O)c2ccc(NS(=O)(=O)c3cn(C)cn3)cc2OC[C@H](C)NC[C@H]1C	-1	·	·	·	·
CC(C)CC#Cc1ccc2c(c1)O[C@H](CN(C)C(=O)Cc1ccccn1)[C@@H](C)CN([C@@H](C)CO)S2(=O)=O	0	·	·	·	0
COc1ccc(-c2cnc3c(c2)C(=O)N([C@H](C)CO)C[C@H](C)[C@@H](CN(C)C(=O)C2CCCCC2)O3)cc1	3	·	·	·	-1
COc1cc(C(=O)OCCCOC(=O)c2cc(OC)c(OC)c(OC)c2)cc(OC)c1OC	-1	10	i	4	-1
SMILES	Mtb BioA inh	VHR inh abs	Vc quorum ag	Yp Topo-I inh	TcdB inh
C=CCn1cnc2c(c1=O)c1nc3ccccc3nc1n2/N=C/c1cc(OC)c(OC)c(OC)c1	0	10	i	4	·
CC(=O)C1=CCC(c2ccc(C)cc2)N(S(=O)(=O)c2ccc(C)cc2)C1 (stereo not drawn)	-2	·	·	·	12*
O=C(CSc1nnc(-c2ccccc2Cl)o1)N1CCCC1	4	56*	-1	2	3
O=C(O)CCCn1nc(-c2ccccc2)c2ccccc21	0	24	0	4	1
COc1cccc(C(=O)C2CCCN(Cc3ccc(F)cc3)C2)c1 (stereo not drawn)	-1	16	0	22	13*
COc1cc(CN2CCCCCC2)cc(Br)c1O	-3	55*	0	-8	-1
CN1CCN(C(=O)c2cc3c(c(-c4cccc(C#CCC5CCCC5)c4)n2)[C@H](CCO)N(S(=O)C(C)(C)C)C3)CC1 (stereo partly drawn)	1	·	·	·	1
O=C(Nc1ccc2c(c1)OCCO2)c1cc2ccccc2o1	6	6	0	4	10*
C[C@@H]1CN([C@H](C)CO)S(=O)(=O)c2ccc(-c3ccncc3)cc2O[C@@H]1CN(C)Cc1ccc(Oc2ccccc2)cc1	-1	·	·	·	11*
Cc1noc(C)c1S(=O)(=O)Nc1ccc2c(c1)C(=O)N([C@H](C)CO)C[C@H](C)[C@H](CN(C)S(=O)(=O)c1c(C)noc1C)OCCCC[C@H](C)O2	1	·	·	·	-1
C[C@H](CO)N1C[C@H](C)[C@@H](CN(C)S(=O)(=O)c2ccc(Cl)cc2)OCCCC[C@H](C)Oc2ccc(NC(=O)c3ccncc3)cc2C1=O	0	·	·	·	-1
CN(C)CC(=O)Nc1ccc2c(c1)[C@@H]1C[C@H](CC(=O)NCc3cc(F)ccc3F)O[C@H](CO)[C@@H]1O2	-1	·	·	·	-1
COc1ccc(S(=O)(=O)N2CCN(Cc3ccc(OC)c(OC)c3)CC2)cc1	-1	51*	2	-8	1
O=C(Nc1ccccc1)N(CCN1CCOCC1)Cc1cccc(Cl)c1	·	24	i	73*	-2
CCc1nn(CCCC(=O)N2CCN(c3ccc(OC)cc3)CC2)c(=O)c2cc3occc3n12	·	57*	1	5	2
Fc1cccc(CCN2C(=S)NC[C@@H]2CC2CCCCC2)c1	-2	27	i	52*	-6
CCOc1cc(CN2CCCCCC2)ccc1OC	0	57*	-2	6	-4
Cc1cccc(Nc2nc(-c3ccncc3)cs2)c1	·	51*	i	-2	1
CCc1ccc(C2=NN(C(=O)OC)C(O)(C(F)(F)F)C2)cc1 (stereo not drawn)	0	52*	-2	-4	·
Cc1cc(C)c(S(=O)(=O)c2ccc(C(C)(C)C)cc2)c(Cl)n1	1	53*	0	41	-1
CN(C)C(=O)C[C@H]1CC[C@@H]2[C@H](COc3ccc(NC(=O)c4ccc(F)c(F)c4)cc3C(=O)N2C)O1	22	·	·	·	2
CCc1cccc2c(C(=O)COC(=O)c3c(C)noc3C)c[nH]c12	1	10	-2	-4	1
CCOc1ccccc1N1CCN(Cc2ccc(OC)c(OC)c2)CC1	1	-8	0	6	·
O=C(Cc1nnc(NC(=O)Nc2ccccc2)s1)NCc1ccccc1	·	58*	i	9	1
CC(=O)COc1ccc2c(-c3ccccc3)cc(=O)oc2c1C	12	-12	0	3	1
C/C=C/c1ccc([C@@H]2[C@@H](C#N)N(c3ncc(CC)s3)[C@@H]2CO)cc1	1	·	·	·	0
COc1cc(C)c(Br)cc1S(=O)(=O)NCc1cccs1	2	54*	i	13	4
COc1ccc(CN2CCNCC2)cc1	-1	60*	0	3	0
